In the library only some 2.4% were active in any assay of this set; here they are far more common.
POLI inh – qHTS for Inhibitors of Polymerase Iota; Potency, µM (highest dose often 115 µM), most hits filed as inhibitors; Pol iota fluorescent replication assay, 10 min; DNA polymerase iota (Homo sapiens), Q9UNA4; actives 1% (n = 390,000)
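Fluorescent replication assay read twice, at 0 min and 10 min after adding 50 nM (final) substrate. Enzyme (10 nM) and compounds were first incubated 15 min at room temperature; enzyme-free buffer wells were negative controls.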
POLK inh – qHTS for Inhibitors of Polymerase Kappa; purified Pol kappa, fluorescent DNA synthesis assay, 10 min; actives 0.53% (n = 400,000); AID 588579, 2011; DNA polymerase kappa (Homo sapiens), Q9UBT6; Potency, µM (doses to about 107 µM), actives largely listed as inhibitors
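Pol kappa 10 nM + cpd, 15 min RT; start w/ substrate 50 nM final; fluorescence kinetic read, 0 and 10 min. Neg ctrl: buffer, no enzyme.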
Pol beta inh – qHTS Assay for Inhibitors of DNA Polymerase Beta. Pol beta primer extension/strand displacement, fluorescence kinetic. actives 1.3% (n = 340,000). Potency, µM (series often up to 114 µM), most hits filed as inhibitors
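Enzyme-only controls used 10 nM Pol beta; buffer lacking enzyme served as negative control. Compound preincubated 15 min, then 50 nM substrate added; 0 and 10 min reads at room temperature.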
Pol eta inh – qHTS for Inhibitors of Polymerase Eta; DNA polymerase eta (Homo sapiens), Q9Y253; AID 588591, 2011; Potency, µM (top dose mostly 114 µM), usual class: inhibitors; recombinant Pol eta, fluorescent DNA replication assay; actives 1.2% (n = 390,000)
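Pol eta (10 nM) was preincubated with compounds for 15 min at room temperature, after which fluorescent replication substrate (50 nM final) was added to start the reaction. Fluorescence was read kinetically at 0 and 10 min.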
FEN1 inh – qHTS Assay for the Inhibitors of Human Flap endonuclease 1 (FEN1); actives 0.35% (n = 390,000); Recombinant FEN1 flap cleavage, fluorescence, 15 min; Potency, µM (doses to about 114 µM), hits mostly inhibitors; further: nearly all actives have a fitted effect of over 65% in size
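Reaction started by adding substrate (50 nM final) to 10 nM enzyme after 15 min room-temperature compound preincubation. Reads at 0 and 15 min, with data normalized and fitted to a four-parameter Hill equation.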
WRN inhibitor – qHTS for Inhibitors of WRN Helicase | Bifunctional 3'-5' exonuclease/ATP-dependent helicase WRN (Homo sapiens), Q14191 | WRN helicase unwinding, fluorescent forked duplex, kinetic | Potency, µM (highest dose often 114 µM), actives largely listed as inhibitors | actives 0.46% (n = 360,000); further: nearly all actives have a fitted effect of over 55% in size
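Kinetic fluorescence helicase assay: unwinding of a quenched forked DNA duplex (100 nM final) with 2 mM ATP final raises red fluorescence (525/598 nm). Compounds sat 15 min at room temperature with 20 nM WRN beforehand.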
Hits are given with their value; - = inactive; ? = inconclusive; . = not tested or not shown; ! = repeats disagree; [ ] = remark or other dose. The call rests on the fitted dose curve; in most records, active means well fitted curve in the direction sought with a large enough effect; inconclusive means small, poorly fitted or top-dose-only effect, or another doubt; inactive means no such curve, though single readings can be large; an effect the other way counts as inactive or inconclusive.

SMILES	POLI inh	POLK inh	Pol beta inh	Pol eta inh	FEN1 inh	WRN inhibitor
O=[N+]([O-])c1c(NCCO)cc(N2CCCCCC2)c2nonc12	-	-	?	-	-	-
O=C(O)c1ccccc1-n1ncc2c1/C(=C/c1ccc(Cl)cc1)CC2	.	.	40µM	.	.	.
COc1ccc(CCn2c(=S)[nH]c(=O)c3nccnc32)cc1OC	-	-	.	.	-	.
Cc1c(C(=O)N(C)C2CCCCC2)sc2nc3ccc(N)cc3n12	.	-	.	.	.	.
COc1ccc(S(=O)(=O)N(C(=O)c2ccco2)c2cc3sc(=O)oc3c3ccccc23)cc1	?	-	-	-	-	45µM
CCc1ccc2c(O)c3c(cc2c1C(=O)OC)C(=O)c1c(O)ccc(O)c1C3=O	.	7.94µM	.	.	.	.
Cc1ccc(S(=O)(=O)N2CCN(c3nc(N(C)c4cc(Cl)ccc4O)nc4ccccc34)CC2)cc1	-	-	.	.	-	.
CCOc1ccc(-c2nnc(SCC(=O)c3ccc(Br)cc3)n2-c2ccccc2)cc1	?	-	-	-	-	.
CCN1/C(=C2\SC(=S)N(Cc3ccccc3)C2=O)Sc2ccccc21	?	-	-	-	-	-
COc1ccc2c(c1)C(=O)CC2	-	-	.	.	-	.
Cc1cn(C2CC3OCC(NC(=O)C4CCCN4C(=O)OC(C)(C)C)C3O2)c(=O)[nH]c1=O (configuration not stated)	-	-	.	.	-	.
Cc1ccc(C(=O)Sc2cccccc2=O)cc1	?	-	40µM	-	-	-
CN(C)CC1CC/C(=C\c2ccc(O)cc2)C1=O (configuration not stated)	?	-	.	?	56µM	11µM
CN(C)c1ccc(/C=C2\C=Cc3cc([N+](=O)[O-])ccc32)cc1	-	-	.	.	-	.
O=C(NCCNCCO)C1(C(F)(F)F)CC(CCc2ccccc2)CCCO1 (configuration not stated)	-	-	.	.	-	.
Fc1ccc(C[n+]2csc3ccccc32)cc1	-	-	-	-	-	56µM
O=C1C=CC(O)(c2cc(=O)c3c(O)cc(O)cc3o2)C=C1	6.3µM	-	-	?	-	-[11.6 µM]
O=C(O)CSc1nnc(SCc2cccc3ccccc23)s1	-	-	89µM	-	-	-
CCNC(=O)c1c(NC(=O)c2nc(SC)ncc2Cl)sc2c1CCCC2	-	-	.	.	-	.
COc1cc(C2Nc3cccc4cccc(c34)N2)cc(OC)c1OC(C)=O	?	-	-	?	32µM	-
Cc1ccc(F)c(C2C3C=CCCC3(C)C(=O)N2Cc2ccccc2)c1 (configuration not stated)	-	-	.	.	-	.
Cc1ccc2nc(C)cc(SCC(=O)N/N=C/c3ccco3)c2c1	-	-	40µM	-	-	-
O=C1CCC/C1=C/Nc1ccc(Cl)cc1	-	-	-	-	-	-
COC(=O)c1ccc(NC(=O)c2nc(S(=O)(=O)Cc3ccccc3F)ncc2Cl)cc1	?	-	.	.	-	.
COCCCN=C(c1ccco1)n1c(=S)nc(-c2ccco2)n(CCCOC)c1=S	20µM	?	35µM	-	-	-
SMILES	POLI inh	POLK inh	Pol beta inh	Pol eta inh	FEN1 inh	WRN inhibitor
Cc1ccccc1-c1ccc2ncnc(NCc3cccs3)c2c1	.	22.4µM	.	.	.	.
O=[N+]([O-])c1ccc(-c2nc(Nc3ccc(O)cc3)c3ccccc3n2)cc1	-	-	-	-	-	-
CC(=O)c1ccc(-c2c(C3C4C=CCCC4(C)C(=O)N3Cc3ccccc3)ccc3ccccc23)cc1 (configuration not stated)	-	-	.	.	-	.
Cc1cc(/C=C(\C#N)C(=O)NCC2CCCO2)c(C)n1-c1ccc(Cl)cc1 (configuration not stated)	-	-	-	-	-	-
CCOc1ccc(NC(=O)CN2C(=O)c3ccccc3Sc3ccc(C(=O)OC)cc32)cc1	-	-	79.4µM	?	-	.
N#Cc1ccc2c(c1)C[C@]1(c3ccsc3)Oc3c(c(=O)oc4ccccc34)C2O1	.	.	2.8µM	.	.	.
COc1ccc(CNC(=O)Nc2cc(C)cc(C)c2)cc1	-	-	31.6µM	-	-	-
O=C(COc1ccc2c3c(c(=O)oc2c1)CCC3)Nc1ccc(CCO)cc1	?	-	?	50µM	-	-[11.6 µM]
O=c1ccsc2ccccc12	-	-	.	-	-	-
O/C(=C\c1nc2ccccc2nc1/C=C(\O)c1ccccc1)c1ccccc1	-	-	-	-	-	44.7µM
O=C1Nc2ccccc2/C1=C/c1cnc(-c2ccccc2)[nH]1	?	-	22µM	-	-	?
COc1ccc(-c2noc(-c3ccc(NC4CCCCC4)c([N+](=O)[O-])c3)n2)cc1OC	-	-	-	-	-	.
CCOC(=O)c1c(C)[nH]c(C)c1S(=O)(=O)N(C)CC(=O)Nc1cc(Cl)ccc1C	-	-	-	-	-	.
c1ccc(CSc2nnc(C3CCNCC3)o2)cc1	-	-	-	-	-	.
COc1cccc(NC(=O)NNC(=O)COc2ccc3ccccc3c2)c1	-	-	-	-	-	-
O=C(/C=C/c1ccc(Br)o1)OCc1nc2ccsc2c(=O)[nH]1	10µM	10µM	.	0.794µM	79.4µM	14.1µM
Oc1ccc(Br)cc1C1C=C(c2ccc3c(c2)OCO3)NC(c2ccc(F)c(Br)c2)N1 (configuration not stated)	13µM	-	.	.	-	.
COc1cccc(-c2[nH]nc3c2C(c2ccoc2)C(C#N)=C(N)O3)c1 (configuration not stated)	?	-	35.5µM	?	-	?
CCc1ccccc1NC(=O)CSC1=C(C#N)C(c2ccc3c(c2)OCO3)C2=C(CCCC2=O)N1 (configuration not stated)	-	-	22µM	-	-	-
COc1ccc(SCC(Cc2ccccc2)N2CCN(CC(C)C)CCC2=O)cc1 (configuration not stated)	?	-	.	.	-	.
COc1cccc(-n2c(=O)c3sc4ccccc4c3n(CC(=O)Nc3ccccc3OC)c2=O)c1	-	-	-	-	-	.
Cc1[nH][nH]c(=O)c1C(c1ccc(-c2ccc(F)cc2)o1)c1c(C)[nH][nH]c1=O	7.08µM	-	?	-	-	-
COCCn1c(=S)[nH]c2cc(C(=O)N3CCN(Cc4ccccc4)CC3)ccc2c1=O	-	-	.	.	-	.
COc1cccc(NC(=O)Cn2nc(C)c3c(C)n(-c4ccccc4)nc3c2=O)c1	89.1µM	-	-	-	-	.
CCOC(=O)/C=C(\C)Sc1cc(=O)oc2ccccc12	-	-	-	-	-	-
O=C(COc1ccc(Cl)cc1Cl)Nc1ccc(C(=O)Nc2ccccc2C(=O)O)cc1	?	-	31.6µM	-	-	-

High-throughput results: PubChem BioAssay, National Center for Advancing Translational Sciences (NCATS)
